91 molecules from PubChem BioAssay AID540308 (The Scripps Research Institute Molecular Screening Center, 2011) can be followed below.

Each structure is given as a SMILES string. The campaign covered roughly 360,000 compounds. About 3,500 (0.97%) were called active.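 The calls were made as follows: active = activation above a per-plate cutoff, the mean activation of sample wells on that plate plus 3 SD (cut at about 8% in these data); inactive = the rest.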 Many of the other results were omitted from the sample, so actives are more common in it than they were.

This experiment deals with Melanocortin receptor 4 (Homo sapiens) (UniProt P32245). As to the kind of experiment: MC4R agonists recruiting beta-arrestin, primary screen, cell-based, luminescence, agonist arm of biased-ligand search (AID 540308). Conditions: U2OS MC4R beta-arrestin complementation, at 8.9 µM, active compounds read high, percent of melanotan II response, DMSO zero.
Melanocortin receptor 4 (Homo sapiens), sequence (P32245 whole entry, looked up): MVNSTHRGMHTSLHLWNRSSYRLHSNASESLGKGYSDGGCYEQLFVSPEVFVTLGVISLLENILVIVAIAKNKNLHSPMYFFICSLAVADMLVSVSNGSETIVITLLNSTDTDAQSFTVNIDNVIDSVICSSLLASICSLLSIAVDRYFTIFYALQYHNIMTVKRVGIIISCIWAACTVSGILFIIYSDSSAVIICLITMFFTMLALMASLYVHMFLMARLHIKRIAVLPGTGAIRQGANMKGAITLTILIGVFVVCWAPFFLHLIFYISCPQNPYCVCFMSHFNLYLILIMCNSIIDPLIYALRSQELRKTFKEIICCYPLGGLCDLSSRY
For the molecule `O=C(c1cc2cc(F)ccc2[nH]1)N1CCN(c2ccc(F)cc2)CC1`, the activation is 9.41% (active).

For `O=C(CCCN1C(=O)/C(=C/c2cccs2)SC1=S)Nc1ccc(O)cc1`, the activation is 20.4% (active).

In the case of `Cc1ccc(Sc2ccc(NC(=O)c3ccc(F)cc3)cc2C#N)cc1`, the activation is 17% (active).

Take `Cc1cc2c(=O)n(C)c(SCC(=O)c3cc4ccccc4o3)nc2s1`: the activation was -0.92% (inactive).

In the case of `COc1ccc(Cl)cc1C(=O)Nc1ccc(N(C)C(C)=O)cc1`, the activation was 0.11% (inactive).

Regarding `COc1ccccc1NC(=O)Nc1nc(CC(=O)Nc2ccccc2F)cs1`, the activation was -1.3% (inactive).

In the case of `Cc1c(C(=O)NCC2CC2)sc(=O)n1Cc1cccc(F)c1`, the activation was 1.11% (inactive).

For the molecule `O=C(COC(=O)c1ccccc1NC(=O)c1ccco1)Nc1ccc2c(c1)OC(F)(F)O2`, the activation is 10.1% (active).

In the case of `CCCc1cc(C(=O)Nc2ccc(Cl)cn2)cs1`, the activation is 3.75% (inactive).

On to `O=c1c2c(-c3ccccc3)ccnc2[nH]n1-c1ccccc1`, for which the activation is -0.95% (inactive).

Consider `COC(=O)c1cc(S(=O)(=O)N2CCN(c3cc(C)ccc3C)CC2)c[nH]1`, for which the activation was 9.07% (active).

For `COc1cccc2cc(-c3cc(=O)oc4cc(C)c(O)cc34)oc12`, the activation is 1.6% (inactive).

Consider `CCOC(=O)N(C)c1c(CC)nc2c(OCc3ccccc3C(=O)OC)cccn12`, for which the activation was -1.73% (inactive).

Turning to `COc1cccc(-c2cnc(C(O)c3ccccc3OC)[nH]2)c1` (stereo unspecified), the activation was -2.21% (inactive).

Consider `CCN(CC)S(=O)(=O)c1ccc(OC)c(NC(=O)CCc2c(C)noc2C)c1`, for which the activation is -1.81% (inactive).

As for `CC(C)NC(=O)C1(C)CCCCCN1C(=O)c1ccc(-c2ccccc2)cc1` (stereo unspecified), the activation was -1.12% (inactive).

Take `CC(=O)Nc1cc(-c2ccccc2F)cn2c(-c3cccc(C(F)(F)F)c3)cnc12`: the activation was 22.5% (active).

As to `O=C(NCCO)c1cccc(-c2cccc3nccn23)c1`, the activation is -1.27% (inactive).

On to `CC1(C(=O)NS(=O)(=O)c2ccccc2)CCN1C(=O)Cc1ccc(-c2ccccc2)cc1` (stereo unspecified), for which the activation is -1.08% (inactive).

As to `Cc1ccc(S(=O)(=O)N/N=C\c2cc3c(cc2[N+](=O)[O-])OCO3)cc1`, the activation was -2.43% (inactive).

Turning to `COc1ccccc1CNC(=O)c1cc(-c2cc(F)ccc2OC)n[nH]1`, the activation is 1.31% (inactive).

For the molecule `Cc1[nH]c2ccccc2c1C(=O)COC(=O)c1c(-c2ccccc2)noc1C`, the activation was -0.48% (inactive).

With `COc1ccc(-c2[nH]ncc2/C=N/NC(=O)c2cc(Br)ccc2O)c(OC)c1`, the activation is 0.86% (inactive).

As for `CCc1nc2ccc(C(=O)N(C)Cc3ccco3)cn2c1N(C)C(=O)Cc1ccccc1`, the activation was -1.99% (inactive).

Turning to `COC(=O)C1=C(O)/C(=C/c2ccc(OCC(=O)Nc3ccccc3)cc2)N=C1C`, the activation was -2.96% (inactive).

Take `CCOC(=O)c1[nH]cnc1C(=O)Nc1ccccc1C`: the activation was 1% (inactive).

`COc1ccc(C(CCN(Cc2ccc(OC)c(OC)c2)C(=O)CCl)c2ccccc2)cc1` (stereo unspecified): the activation is 22.9% (active).

Consider `COc1ccc(Nc2ncnc3sc(-c4ccccc4)cc23)c(OC)c1`, for which the activation was 10.6% (active).

For `COc1cccc(-c2cc3nc(NCc4ccccc4OC)n(C)c(=O)c3s2)c1`, the activation was 6.31% (inactive).

In the case of `Clc1ccc2nc(-c3ccccc3)nc(C(Cl)Cl)c2c1`, the activation is 1.35% (inactive).

In the case of `O=C(NCCCN1CCOCC1)c1cc(-c2cccc(O)c2)on1`, the activation was -2.51% (inactive).

As for `CCc1nc2c(OCCOc3ccccc3)cccn2c1N(C)C(=O)c1ccccc1F`, the activation is -0.99% (inactive).

For the molecule `Cc1ccc(C(=O)Cn2cc([N+](=O)[O-])nc2C)cc1`, the activation is -1.74% (inactive).

As to `COc1ccc(C(C)(O)c2nc(-c3cc(F)cc(F)c3)cs2)cc1` (stereo unspecified), the activation is 3.01% (inactive).

With `COc1cccc(NC(=O)C2(C)CCN2C(=O)CCC2CCCC2)c1` (stereo unspecified), the activation was 2.96% (inactive).

In the case of `COC(=O)c1sccc1NC(=O)c1cc(OC)c(OC)c(OC)c1`, the activation is 10.6% (active).

In the case of `CC(=O)Nc1ccc(-c2ccnc3c2CC(C(=O)NC(C)C)O3)cc1` (stereo unspecified), the activation was -1.59% (inactive).

`CC(OC(=O)c1cccc(S(=O)(=O)N2CCOCC2)c1)C(=O)NCC1CCCCC1` (stereo unspecified): the activation was 0.27% (inactive).

Turning to `CC=CCn1c(SCCCc2ccccc2)nc2c1c(=O)[nH]c(=O)n2C`, the activation is 1.64% (inactive).

As to `Cc1ccoc1C(=O)Nc1cccc(Oc2ccccc2)c1`, the activation is 0.82% (inactive).

Regarding `CCOC(=O)N1CCN(c2c(NCCN3CCN(c4ccccc4F)CC3)c(=O)c2=O)CC1`, the activation was -0.12% (inactive).

For the molecule `CCOCc1nnc(NC(=O)CSc2ccc(C)cc2)s1`, the activation was -1.16% (inactive).

In the case of `NC(c1ccccc1)c1csc(NC(=O)Nc2cccc(C(F)(F)F)c2)n1` (stereo unspecified), the activation is 7.09% (inactive).

Turning to `CCCNC(=O)C1(C)CCN(Cc2ccc(Cl)c(Cl)c2)C1` (stereo unspecified), the activation is -2.21% (inactive).

With `COc1cccc(-c2ccc3c(c2)N(Cc2ccccc2OC)C(=O)C(C)S3)c1` (stereo unspecified), the activation was 0.04% (inactive).

For `COc1ccc(S(=O)(=O)N2CCOC2CNC(=O)C(=O)NCc2ccncc2)cc1C` (stereo unspecified), the activation is 0.29% (inactive).

On to `O=C(Nc1nnc(Cc2ccccc2)s1)c1cnccn1`, for which the activation is -0.34% (inactive).

As to `CCOC(=O)C1(C)CCCN(C(=O)c2ccc(N(C)C)cc2)C1` (stereo unspecified), the activation was -1.51% (inactive).

`O=C(Nc1cccc(C(F)(F)F)c1)c1ccc(N2CCNCC2)c([N+](=O)[O-])c1`: the activation was -2.39% (inactive).

On to `CCc1ccc(OC2(C)CCN(CCOc3ccc(C)cc3)C2)cc1` (stereo unspecified), for which the activation is 3.54% (inactive).

On to `COc1ccc(CC(=O)Nc2c(C(N)=O)oc3ccccc23)cc1`, for which the activation was -1.72% (inactive).

For `OC(c1ccc(Cl)cc1)c1ncc(-c2ccc(Cl)cc2)[nH]1` (stereo unspecified), the activation is 1.64% (inactive).

As to `CCOC(=O)c1c(-c2ccc(C)cc2C)csc1NC(=O)CSc1nnnn1C`, the activation was 14.8% (active).

For `CSc1nc2sc3c(c2c(=O)[nH]1)CCc1ccccc1-3`, the activation is 12.4% (active).

Turning to `OCCN1CCN(c2ncnc3c2ncn3[C@H]2CN(Cc3ccco3)C[C@@H](CO)O2)CC1`, the activation is -0.69% (inactive).

As for `C#CCNC(=O)[C@H](Cc1ccc(C(=O)c2ccccc2)cc1)NC(=O)OC(C)(C)C`, the activation was -0.75% (inactive).

As to `Clc1ccc(Nc2ncnc3c2nnn3Cc2ccccc2)cc1`, the activation was 19.9% (active).

For the molecule `CCOC(=O)c1ccc(-c2ccc3ncnc(N(C)Cc4sccc4C)c3c2)o1`, the activation is 1.6% (inactive).

Consider `CCOC(=O)C1=C(CN2CCc3ccccc32)NC(=O)NC1c1ccc(Cl)cc1` (stereo unspecified), for which the activation is 6.41% (inactive).

As for `CC(=O)Nc1cc(-c2ccc(N3CCN(C)CC3)cc2)cn2c(-c3ccc(F)cc3)cnc12`, the activation is 0.23% (inactive).

`Nc1nc(CSc2nnnn2-c2ccccc2)nc(Nc2ccccc2)n1`: the activation is 3.67% (inactive).

For `O=C(CSc1nc2cccc(F)c2c(=O)n1-c1ccccc1)Nc1ccc2c(c1)CCC2`, the activation was 1.04% (inactive).

Regarding `Cc1nc(-c2nnc(SCC(=O)Nc3cc(C(F)(F)F)cc(C(F)(F)F)c3)n2C)cs1`, the activation was 10.2% (active).

Consider `CCOc1ccc(C(=O)Nc2ccc(S(=O)(=O)NCC3CCCO3)cc2)cc1OCC` (stereo unspecified), for which the activation is -3.73% (inactive).

In the case of `CSc1ccc(CN2CCC2(C)C(=O)Nc2ccc(C)c(O)c2)cc1` (stereo unspecified), the activation was -0.16% (inactive).

As to `COc1ccc(NC(=O)c2cc(-c3ccc(C)o3)nc3ccccc23)cc1`, the activation was 9.46% (active).

Turning to `O=C(NC1CCCCCC1)c1cccnc1Sc1ccc(Cl)cc1`, the activation was 10.7% (active).

Turning to `O=C(Nc1ccc(OCCO)cc1)c1csc([C@H]2C[C@H](O)[C@@H](CO)O2)n1`, the activation is 1.86% (inactive).

As to `CCc1nc2c(OCCc3cccc(OC)c3)cccn2c1N(C)C(=O)c1ccc(C)cc1`, the activation is -0.79% (inactive).

As for `CCOc1ccc(Cl)cc1-c1cc(C(=O)NCc2cccs2)[nH]n1`, the activation is 1.31% (inactive).

On to `N/C(=N\OC(=O)c1ccc2c(c1)OCO2)c1ccc(Br)cc1`, for which the activation was 0.57% (inactive).

With `CCN1CCN(CCNC(=O)c2ccc3c(c2)NC(=O)/C(=C\c2cccc(Cl)c2)S3)CC1`, the activation is -0.09% (inactive).

Turning to `N#Cc1ccccc1CN1C(=O)S/C(=C/c2cccn2-c2cccc(C(=O)O)c2)C1=O`, the activation is 1.23% (inactive).

On to `Cc1ccc(-n2nc3cc(C)c(NC(=O)c4cccnc4)cc3n2)cc1`, for which the activation was 2.16% (inactive).

For `CCOC(=O)c1c(NC(=O)CNC2CCCc3ccccc32)sc(C(N)=O)c1C` (stereo unspecified), the activation was 8.65% (active).

As to `O=C(Nc1ccc(Cl)cn1)c1ccc2c(c1)OCCO2`, the activation is 0.85% (inactive).

Take `COc1ccccc1CC1(C)C(=O)Nc2ccc(OC(F)(F)F)cc21` (stereo unspecified): the activation was 4.13% (inactive).

For `CCCCc1ccc(S(=O)(=O)NC(=O)C2(C)CCN2C(=O)c2ccccc2)cc1` (stereo unspecified), the activation is 0.97% (inactive).

On to `Cc1coc2c(O)cc3c(c12)OC1(N2CCCCC2)C(=O)NCCCC31` (stereo unspecified), for which the activation was 8.45% (active).

Take `COCCNC(=O)C1CCCN(Cc2ccccc2Cl)CC1` (stereo unspecified): the activation was -0.57% (inactive).

As for `O=C(Nc1ccc2oc(-c3ccc4ccccc4c3)nc2c1)c1cccs1`, the activation is 14.3% (active).

Take `CC1(C(=O)Nc2cccc3cccnc23)CCN1C(=O)CCC1CCCC1` (stereo unspecified): the activation is 0.32% (inactive).

With `Nc1nnn(CC(=O)N/N=C/c2ccccc2)n1`, the activation is -0.81% (inactive).

As for `CC(C)Cc1ccc(-c2cc3nc(NCc4cccc(Cl)c4)ccn3n2)cc1`, the activation is -1.5% (inactive).

Turning to `CC(=O)N1CCN(C(=O)c2cc(-c3ccc(C)o3)nc3ccccc23)CC1`, the activation is -2.54% (inactive).

Turning to `COC(=O)Cc1ccc(OC2(C)CCN(Cc3ccc4c(c3)OCCO4)C2)cc1` (stereo unspecified), the activation was -0.74% (inactive).

In the case of `CCCNC(=O)C1(C)CCCN(C(=O)c2cccc(OC(C)=O)c2C)C1` (stereo unspecified), the activation is -0.89% (inactive).

Regarding `COc1cc(Cn2c3ccc(NC(=O)CC(C)c4ccccc4)cc3c(=O)n2C)ccc1F` (stereo unspecified), the activation was 1.46% (inactive).

For the molecule `CSCCC(Nc1ccc(S(=O)(=O)N2CCOCC2)cc1[N+](=O)[O-])C(=O)OCC(=O)N(C(C)C)C(C)C` (stereo unspecified), the activation is -3.39% (inactive).

Regarding `CC(=O)Nc1cccc(-c2ccnc3c2CC(C)(C(=O)NCc2ccccc2)O3)c1` (stereo unspecified), the activation was -1.6% (inactive).

In the case of `COc1ccc(CCNC(=O)C(Sc2ccccn2)c2ccccc2)cc1OC` (stereo unspecified), the activation was -0.76% (inactive).
